# A number with no mark means an inactive call. Calls of active or inactive are those of the source.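 Rule for the calls: active = normalized viability below 100% at a tested concentration; inactive = the rest.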
# Assay: ovarian cancer cell viability with rucaparib, profiling panel, oncology-focused library, rucaparib conditional (AID 1508598)
# Conditions: patient-derived ovarian cancer cells, CellTiter-Glo viability, 144 h; at 0.00488 µM; OCI-P5x cells; without rucaparib; active compounds read low
row,SMILES,viability
1,C[C@@H](N)C1CCC(C(=O)Nc2ccncc2)CC1 (some centres undefined),96.4% (active)
2,CC(C)c1onc(-c2c(Cl)cccc2Cl)c1COc1ccc(/C=C/c2cccc(C(=O)O)c2)c(Cl)c1,91.9% (active)
3,O=c1cc(N2CCOCC2)oc2c(-c3ccccc3)cccc12,95.7% (active)
4,Cc1ccc(S(=O)(=O)/C=C/C#N)cc1,105%
5,C[C@H](NC(=O)Cc1cc(F)cc(F)c1)C(=O)N[C@H](C(=O)OC(C)(C)C)c1ccccc1,111%
6,O=C(O)Cc1cccc(OCCCN(Cc2cccc(C(F)(F)F)c2Cl)CC(c2ccccc2)c2ccccc2)c1,108%

# Same assay, conditions: patient-derived ovarian cancer cells, CellTiter-Glo viability, 144 h; at 0.0195 µM; OCI-C5x cells; with rucaparib 10 µM; active compounds read low; 100% = cells with rucaparib alone
row,SMILES,viability
1,C[C@@H](N)C1CCC(C(=O)Nc2ccncc2)CC1 (some centres undefined),106%
2,CC(C)c1onc(-c2c(Cl)cccc2Cl)c1COc1ccc(/C=C/c2cccc(C(=O)O)c2)c(Cl)c1,101%
3,O=c1cc(N2CCOCC2)oc2c(-c3ccccc3)cccc12,102%
4,Cc1ccc(S(=O)(=O)/C=C/C#N)cc1,115%
5,C[C@H](NC(=O)Cc1cc(F)cc(F)c1)C(=O)N[C@H](C(=O)OC(C)(C)C)c1ccccc1,103%
6,O=C(O)Cc1cccc(OCCCN(Cc2cccc(C(F)(F)F)c2Cl)CC(c2ccccc2)c2ccccc2)c1,113%

# Same assay, conditions: patient-derived ovarian cancer cells, CellTiter-Glo viability, 144 h; at 0.0195 µM; OCI-C5x cells; without rucaparib; active compounds read low
row,SMILES,viability
1,C[C@@H](N)C1CCC(C(=O)Nc2ccncc2)CC1 (some centres undefined),112%
2,CC(C)c1onc(-c2c(Cl)cccc2Cl)c1COc1ccc(/C=C/c2cccc(C(=O)O)c2)c(Cl)c1,98.1% (active)
3,O=c1cc(N2CCOCC2)oc2c(-c3ccccc3)cccc12,104%
4,Cc1ccc(S(=O)(=O)/C=C/C#N)cc1,117%
5,C[C@H](NC(=O)Cc1cc(F)cc(F)c1)C(=O)N[C@H](C(=O)OC(C)(C)C)c1ccccc1,119%
6,O=C(O)Cc1cccc(OCCCN(Cc2cccc(C(F)(F)F)c2Cl)CC(c2ccccc2)c2ccccc2)c1,125%

# Same assay, conditions: patient-derived ovarian cancer cells, CellTiter-Glo viability, 144 h; at 0.0195 µM; OCI-P5x cells; with rucaparib 20 µM; active compounds read low; 100% = cells with rucaparib alone
row,SMILES,viability
1,C[C@@H](N)C1CCC(C(=O)Nc2ccncc2)CC1 (some centres undefined),89.2% (active)
2,CC(C)c1onc(-c2c(Cl)cccc2Cl)c1COc1ccc(/C=C/c2cccc(C(=O)O)c2)c(Cl)c1,100%
3,O=c1cc(N2CCOCC2)oc2c(-c3ccccc3)cccc12,98.1% (active)
4,Cc1ccc(S(=O)(=O)/C=C/C#N)cc1,95.6% (active)
5,C[C@H](NC(=O)Cc1cc(F)cc(F)c1)C(=O)N[C@H](C(=O)OC(C)(C)C)c1ccccc1,110%
6,O=C(O)Cc1cccc(OCCCN(Cc2cccc(C(F)(F)F)c2Cl)CC(c2ccccc2)c2ccccc2)c1,101%

# Source: PubChem BioAssay
